BAP1 block: blocks human BAP1 ubiquitin-AMC hydrolysis; Q92560; recombinant BAP1, Ub-AMC hydrolysis fluorescence kinetic; stronger effect = lower value; 72,000 tested, 0.48% active; calls only at 20 µM;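 active means activity remaining at or below 50% of control, provided the compound also passes the data quality filters; inactive means the rest, including low values that fail the filters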;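 further: 100% = DMSO wells rate and 0% = substrate alone blank rate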
MKP-1 inh: human dual specificity phosphatase 1 inhibition. P28562. recombinant MKP-1, OMFP hydrolysis fluorescence. AID 374. 65,000 tested, 0.15% active. inhibition, %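 (compounds tested at a single concentration somewhere between 10 and 100 µM)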;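 active means inhibition above about 50%, limit read from the data; inconclusive means inhibition over screen mean plus 3 SD, below that limit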;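 further: 0% = DMSO max control wells and 100% = wells with enzyme stopped by NaOH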
HePTP inh: inhibitors of human HePTP phosphatase; recombinant HePTP phosphatase activity, OD absorbance; inhibition, % at 20 µM; 110,000 tested, 0.64% active; AID 521; in the data active means inhibition above about 50%; inconclusive means no clear call, values can overlap the other calls;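 further: plate controls were vehicle for no effect and reference inhibitor for full effect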
E coli RNAP: inhibitors of Escherichia coli RNA polymerase; inhibition, %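 (tested at 10 µM)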; P0A8V2; E. coli RNA polymerase, fluorescence transcription assay; 62,000 tested, 0.2% active; in the data active means inhibition above about 20%;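 further: 0% = enzyme without compound and 100% = no enzyme blank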
TNAP act DEA: activates human TNAP at intermediate phosphate acceptor concentration | P05186 | purified TNAP, CDP-star luminescence, 100 mM DEA, 30 min; stronger effect = higher value; scale: 0 levamisole-inhibited, 1 vehicle-only enzyme | activation factor at 20 µM | 64,000 tested, under 10 active | AID 813;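 active means activation factor of at least 2 at 20 µM, relative to controls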
Cdc25B block: human M-phase inducer phosphatase 2 inhibition | inhibition, %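 (compounds tested at 10 µM final in the well)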 | 65,000 tested, 0.1% active | P30305 | recombinant Cdc25B, OMFP fluorescence Ex485/Em525; in the data active means inhibition above about 50%
Target sequence (P30305 whole entry, looked up): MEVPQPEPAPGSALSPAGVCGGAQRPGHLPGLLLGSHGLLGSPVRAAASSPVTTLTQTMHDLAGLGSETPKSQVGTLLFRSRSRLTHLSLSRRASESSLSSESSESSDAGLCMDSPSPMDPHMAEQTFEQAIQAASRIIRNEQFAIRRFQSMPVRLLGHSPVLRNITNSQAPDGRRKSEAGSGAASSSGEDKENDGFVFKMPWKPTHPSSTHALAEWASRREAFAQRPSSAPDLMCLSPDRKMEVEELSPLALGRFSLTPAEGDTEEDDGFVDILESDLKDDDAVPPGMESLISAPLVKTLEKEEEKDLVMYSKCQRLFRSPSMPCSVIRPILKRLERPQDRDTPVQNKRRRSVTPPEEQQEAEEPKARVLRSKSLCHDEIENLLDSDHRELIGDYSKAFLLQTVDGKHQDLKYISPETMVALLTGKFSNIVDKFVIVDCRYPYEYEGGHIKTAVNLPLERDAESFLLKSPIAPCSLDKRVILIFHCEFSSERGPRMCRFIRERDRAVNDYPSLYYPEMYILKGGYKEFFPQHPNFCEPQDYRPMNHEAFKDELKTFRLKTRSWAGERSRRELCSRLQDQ
Redox 05 DTT: counter-screen for Cdc25B probes: redox cycling H2O2 in 0.5 mM DTT; shares compounds with Cdc25B block; EC50, µM; cell-free redox cycling H2O2 generation; AID 682; 30 tested, 50% active; in the data active means EC50 below about 30 µM
Redox H2O2 1DTT: counter-screen for Cdc25B probes: redox cycling H2O2 in 1 mM DTT; cell-free redox cycling H2O2 generation; 30 tested, under 10 active; shares compounds with Cdc25B block; EC50, µM; in the data active means EC50 below about 50 µM
Redox cycler: counter-screen for MKP-1 and MKP-3 probes: redox cycling H2O2 generation; shares compounds with MKP-1 inh; DTT, phenol red/HRP; EC50, µM; 60 tested, under 10 active; call rule not given here
BAP1 inh conf: BAP1 (human) enzyme inhibition, confirmed; shares compounds with BAP1 block; purified BAP1, Ub-ethyl ester hydrolysis, HPLC; stronger effect = lower value; % of control activity, % at 20 µM; 310 tested, 8% active; AID 753;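 active means percent of control activity at or below 60%; inconclusive means HPLC trace unusable from injection failure or solvent front hiding peaks; inactive means the rest, plus ubiquitin peak ratio over a set limit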
Starred values were filed as active, the others as inactive. Sampled rows, rich in hits. Any-hit rate of the full collection: about 1%.

How did COc1ccc(N2C(=O)/C(=C/c3ccc(I)o3)C(=O)NC2=S)cc1 do in these assays?
HePTP inh: 101*

How did CCCCn1c(=O)c(C(=O)Nc2nc3ccccc3[nH]2)c(O)c2ccccc21 do in these assays?
BAP1 block: active; MKP-1 inh: -21; HePTP inh: 5; E coli RNAP: 9; TNAP act DEA: 0.9; Cdc25B block: -3

What do the screens show for `Cc1nc2cc(-c3cccc(F)c3)nn2c(C)c1CCC(=O)N1CCC2(CC1)OCCO2`?
BAP1 block: inactive; MKP-1 inh: 60*; HePTP inh: 1; E coli RNAP: 2; TNAP act DEA: 0.9; Cdc25B block: -6; Redox cycler: >50

Results for Cc1ccc(C=C2C(=O)NC(=S)N(c3ccccc3F)C2=O)s1 ?
HePTP inh: 11

How did O=C(COc1ccc(Cl)cc1)N1CCN(Cc2cccc([N+](=O)[O-])c2)CC1 do in these assays?
HePTP inh: 5

How did CN1C(=O)C(=Cc2ccc(N3CCCC3)c([N+](=O)[O-])c2)C(=O)N(C)C1=O do in these assays?
HePTP inh: -1

Results for CCCCOCCCn1c(N)c(C(=O)OCCOC)c2nc3ccccc3nc21 ?
MKP-1 inh: -14; HePTP inh: 8; E coli RNAP: -49; TNAP act DEA: 1; Cdc25B block: 30

How did CN1C2CCC1CC(OC(=O)CCN1CCCC1)C2 (centres undefined) do in these assays?
BAP1 block: inactive; MKP-1 inh: -2; HePTP inh: 16; E coli RNAP: 7; TNAP act DEA: 0.9; Cdc25B block: 77*

How did O=C(N1CCN(c2ccccc2Cl)CC1)C(O)(c1ccccc1)c1ccccc1 do in these assays?
HePTP inh: 7

How did O=C(COc1ccc2ccccc2c1)N1CCN(Cc2ccc(F)cc2)CC1 do in these assays?
HePTP inh: 6

How did O=C1NC(=O)N(c2ccc(Cl)cc2)C(=O)/C1=C/c1ccc(Br)o1 do in these assays?
HePTP inh: 100*

Results for CCN1C(=O)/C(=C/c2cccn2C)C(=O)NC1=S ?
HePTP inh: 100*

How did O=C1NC(=S)N(c2ccc(F)cc2)C(=O)/C1=C/c1ccc(Br)o1 do in these assays?
HePTP inh: 104*

How did COCCCn1c(N)c(C(=O)NCCC(C)C)c2nc3ccccc3nc21 do in these assays?
BAP1 block: inactive; MKP-1 inh: 55*; HePTP inh: 0; TNAP act DEA: 1; Cdc25B block: 5; Redox cycler: >50

How did O=C1NC(=S)N(c2ccccc2)C(=O)/C1=C/c1ccco1 do in these assays?
HePTP inh: 102*

How did CCCCn1c(=O)c(C(=O)Nc2ccc(OC)cc2)c(O)c2ccccc21 do in these assays?
HePTP inh: -6

Results for Cn1c(O)c(/C=C2\C=CC=N2)c(=O)[nH]c1=O ?
HePTP inh: 8

What do the screens show for `CCC(=Nc1ccc2c(c1)CCC2)c1c(O)n(C2CCCCC2)c(=O)[nH]c1=O`?
BAP1 block: active; MKP-1 inh: -30; HePTP inh: -7; E coli RNAP: 1; TNAP act DEA: 0.9; Cdc25B block: -1; BAP1 inh conf: 84

How did C=CCc1cc(/C=C2\C(=O)NC(=O)N(c3cc(C)cc(C)c3)C2=O)cc(OCC)c1O do in these assays?
HePTP inh: 4

How did CCn1nc(-c2cccs2)nc2c(=O)n(C)c(=O)nc1-2 do in these assays?
BAP1 block: active; MKP-1 inh: 104*; HePTP inh: inconclusive; E coli RNAP: 9; TNAP act DEA: 0.9; Cdc25B block: 101*; Redox 05 DTT: 0.65*; Redox H2O2 1DTT: 1*; Redox cycler: 14*; BAP1 inh conf: 94

How did C=CCN1C(=O)/C(=C\C=C\c2ccco2)C(=O)NC1=S do in these assays?
HePTP inh: 102*

How did O=C1C=Cc2ccccc2C1=O do in these assays?
MKP-1 inh: 94*; Cdc25B block: 99*; Redox 05 DTT: 26*; Redox H2O2 1DTT: >50; Redox cycler: >50

Results for O=C1NC(=O)N(c2cccc(Br)c2)C(=O)/C1=C/c1ccc(-c2ccc(C(=O)O)cc2)o1 ?
HePTP inh: 9

Results for Cc1ccccc1-n1c(O)c(C=C2C=CC=N2)c(=O)[nH]c1=S ?
HePTP inh: 103*

Results for O=C1NC(=O)N(c2ccccc2)C(=O)/C1=C/c1ccoc1 ?
HePTP inh: 7

How did O=C1NC(=S)NC(=O)C1=Cc1ccc(OCc2cccc3ccccc23)cc1 do in these assays?
HePTP inh: 16

How did O=C1NC(=S)N(c2ccc(Br)cc2)C(=O)/C1=C/c1ccc(-c2ccccc2C(=O)O)o1 do in these assays?
HePTP inh: 22

Results for C=CCN1C(=O)/C(=C\c2cccn2-c2ccc([N+](=O)[O-])cc2)C(=O)NC1=S ?
HePTP inh: 102*

Results for O=C1NC(=S)N(c2ccccc2F)C(=O)C1=Cc1ccco1 ?
HePTP inh: 103*

Results for COc1ccc(CN2C(=O)NC(=O)/C(=C\c3ccoc3)C2=O)cc1 ?
HePTP inh: 8

Results for CN1C(=O)C(=Cc2ccc(C(=O)O)cc2)C(=O)N(C)C1=O ?
HePTP inh: -8

How did CC12CN3CC(C)(CN(C1)C31CCCC1)C2O (centres undefined) do in these assays?
HePTP inh: 9

What do the screens show for `CCN1C(=O)/C(=C/c2ccoc2)C(=O)NC1=S`?
HePTP inh: 102*

Results for COc1ccc(C(CC(=O)N2CCC3(CC2)OCCO3)NS(=O)(=O)c2ccc(F)cc2)cc1 (centres undefined) ?
BAP1 block: inactive; MKP-1 inh: 3; HePTP inh: 0; E coli RNAP: -7; TNAP act DEA: 1; Cdc25B block: 52*

What do the screens show for `CCN(CC)C(=O)c1ccc(NC(=O)C(F)(F)F)cc1`?
HePTP inh: 5

How did NC(Cc1cc(O)c(O)cc1O)C(=O)O (centres undefined) do in these assays?
BAP1 block: active

Results for O=c1c2cc(I)ccc2nc(/C=C/c2ccc([N+](=O)[O-])cc2)n1-c1ccccc1 ?
HePTP inh: 2

What do the screens show for `CCc1ccc(N2C(=O)NC(=O)/C(=C/C=C/c3ccco3)C2=O)cc1`?
HePTP inh: 33

Source: PubChem
